The nature of assay [1]: qHTS assay to identify aromatase inhibitors - cell viability counter screen (AID 743084).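 Further: cells stimulated with testosterone during compound exposure; nearly all actives have a fitted effect of over 55% in size.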
Assay [2] concerns the target Aryl hydrocarbon receptor (Homo sapiens) (UniProt P35869). In words: qHTS assay to identify small molecule that activate the aryl hydrocarbon receptor (AhR) signaling pathway (AID 743085). Further: nearly all actives have a fitted effect of over 15% in size. Further: potency means the concentration at half of the fitted maximal effect.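 On activation: HG2L7.5c1 human HepG2 liver cells with stably integrated DRE-driven firefly reporter; series mostly up to about 70 µM.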 In outline: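 HepG2 cells stably carrying a 20-DRE firefly luciferase reporter (HG2L7.5c1) treated with compound for 24 hr at 37C. Luciferase read by ONE-Glo luminescence, with CellTiter-Fluor viability read first.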
(In general: Quantitative high-throughput screening tests each substance at several concentrations.)

The nature of assay [3]: qHTS assay to identify small molecule that activate the aryl hydrocarbon receptor (AhR) signaling pathway - cell viability counter screen (AID 743086). Further: series mostly up to about 70 µM; nearly all actives have a fitted effect of over 45% in size. The essentials: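 HepG2-AhR-luc (HG2L7.5c1) cells, 4000/well, treated 24 h at 37 C with compound; viability measured as CellTiter-Fluor fluorescence after 30 min in the same wells as the luciferase read.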
Assay [4] has as its target Peroxisome proliferator-activated receptor gamma (Homo sapiens) (UniProt P37231). The assay is described as follows: qHTS assay to identify small molecule agonists of the peroxisome proliferator-activated receptor gamma (PPARg) signaling pathway (AID 743094; active means well fitted activation curve with a large enough effect in the signal ratio in the repeat runs, not every such curve was filed as active; the % refers to the signal ratio). In outline:
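GeneBLAzer PPARg UAS-bla HEK293H cells were plated, rested 5 h, then exposed to compounds for 17 h at 37C. Beta-lactamase activity was read by LiveBLAzer B/G FRET substrate fluorescence after 1 h at room temperature.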

The target is the same in assay [5]. In words: qHTS assay to identify small molecule antagonists of the peroxisome proliferator-activated receptor gamma (PPARg) signaling pathway (AID 743191; calls by dose curve; further: nearly all actives have a fitted effect of over 30% in size; further: potency means the concentration at half of the fitted maximal effect). The essentials: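 GeneBLAzer PPARg UAS-bla HEK293H cells, 5 h post-plating, exposed to compounds 17 h at 37C. LiveBLAzer B/G FRET substrate added for 1 h at room temperature; beta-lactamase reporter read by fluorescence intensity.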

The nature of assay [6]: qHTS assay to identify small molecule antagonists of the peroxisome proliferator-activated receptor gamma (PPARg) signaling pathway - cell viability counter screen (AID 743194). Further: nearly all actives have a fitted effect of over 55% in size. The conditions noted are these: Potency: co-treated with 50 nM rosiglitazone. In outline:
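Cytotoxicity counter screen in PPARg-bla HEK293H cells, same wells as reporter assay. Compounds plus 50 nM rosiglitazone (final) for 17 h at 37 C, then viability read by CellTiter-Glo luminescence.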

Assay [7] can be described thus: qHTS assay for small molecule agonists of the antioxidant response element (ARE) signaling pathway (AID 743202; active means well fitted activation curve with a large enough effect in the signal ratio in the repeat runs, not every such curve was filed as active; the % refers to the signal ratio; further: potency means the concentration at half of the fitted maximal effect). The essentials: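 ARE-bla HepG2 cells (beta-lactamase reporter under the antioxidant response element), plated 5 hours, then exposed to compounds 16 hours at 37 C. LiveBLAzer B/G FRET substrate added for 2 hours at room temperature; fluorescence intensity read.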

Assay [8] is described as follows: qHTS assay for small molecule agonists of the antioxidant response element (ARE) signaling pathway - cell viability counter screen (AID 743203; calls by dose curve; further: nearly all actives have a fitted effect of over 55% in size). In outline: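 ARE-bla HepG2 cells were plated, rested 5 h at 37C/5% CO2, then exposed to compounds in DMSO for 16 h. Viability was read as CellTiter-Glo luminescence after 30 min at room temperature, in the same wells as the ARE screen.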

Assay [9] can be described thus: qHTS assay for small molecule activators of the heat shock response signaling pathway - cell viability counter screen (AID 743209). Further: nearly all actives have a fitted effect of over 50% in size. The essentials: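 HSE-bla HeLa cells plated overnight, then exposed to Tox21 compounds (23 nL in DMSO) for 5 h at 37 C. After the bla reporter read, CellTiter-Glo was added in the same wells and luminescence read after 30 min at room temperature.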

The nature of assay [10]: qHTS assay for small molecule activators of the heat shock response signaling pathway (AID 743210; active means well fitted activation curve with a large enough effect in the signal ratio in the repeat runs, with a control signal flat, not every such curve was filed as active; the % refers to the signal ratio; further: series mostly up to about 63 µM). The essentials:
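HSE-bla HeLa cells (beta-lactamase reporter under heat shock response elements), plated overnight, then exposed to compounds 5 h at 37 C; LiveBLAzer B/G FRET substrate added, 2.5 h at room temperature, fluorescence intensity read.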

Several values for one entry are separate records, joined by “and”; a condition that tells them apart may be missing. Equal values may be shown once. Results filed as inconclusive are left out. Where a structure was tested more than once in an assay, its records may differ in their call. Activity calls are given as the source filed them. Unless noted, the call rests on the fitted dose curve; in most records, active means well fitted curve in the direction sought with a large enough effect in the repeat runs; inconclusive means weak or mixed curves; inactive means no such curve, though single readings can be large; an effect the other way counts as inactive or inconclusive.

26 molecules from PubChem BioAssay (Tox21) can be followed below.

Sequence of Aryl hydrocarbon receptor (Homo sapiens) (P35869 whole entry, looked up): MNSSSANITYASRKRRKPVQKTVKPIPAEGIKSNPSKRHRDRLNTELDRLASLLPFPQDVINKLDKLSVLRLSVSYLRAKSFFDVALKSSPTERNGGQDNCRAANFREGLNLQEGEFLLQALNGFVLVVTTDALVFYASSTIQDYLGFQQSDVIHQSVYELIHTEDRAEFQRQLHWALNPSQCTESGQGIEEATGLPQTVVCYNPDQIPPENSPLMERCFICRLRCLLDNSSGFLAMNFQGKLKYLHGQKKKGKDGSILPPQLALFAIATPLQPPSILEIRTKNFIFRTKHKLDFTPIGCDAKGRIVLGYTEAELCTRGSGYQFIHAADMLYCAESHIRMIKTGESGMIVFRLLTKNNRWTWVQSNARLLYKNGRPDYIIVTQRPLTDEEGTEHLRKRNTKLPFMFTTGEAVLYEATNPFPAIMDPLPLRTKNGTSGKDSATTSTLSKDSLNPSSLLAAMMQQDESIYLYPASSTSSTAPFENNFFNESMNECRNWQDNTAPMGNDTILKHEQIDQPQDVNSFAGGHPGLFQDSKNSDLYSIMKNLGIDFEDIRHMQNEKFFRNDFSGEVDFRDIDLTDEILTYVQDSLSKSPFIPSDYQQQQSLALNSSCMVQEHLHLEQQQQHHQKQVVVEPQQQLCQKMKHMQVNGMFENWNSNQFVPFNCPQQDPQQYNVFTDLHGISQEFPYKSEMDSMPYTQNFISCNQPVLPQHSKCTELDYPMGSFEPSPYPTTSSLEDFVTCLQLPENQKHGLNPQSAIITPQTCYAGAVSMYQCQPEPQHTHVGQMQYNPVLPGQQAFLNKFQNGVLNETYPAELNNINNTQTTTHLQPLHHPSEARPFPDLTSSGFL
Sequence of Peroxisome proliferator-activated receptor gamma (Homo sapiens) (P37231 whole entry, looked up): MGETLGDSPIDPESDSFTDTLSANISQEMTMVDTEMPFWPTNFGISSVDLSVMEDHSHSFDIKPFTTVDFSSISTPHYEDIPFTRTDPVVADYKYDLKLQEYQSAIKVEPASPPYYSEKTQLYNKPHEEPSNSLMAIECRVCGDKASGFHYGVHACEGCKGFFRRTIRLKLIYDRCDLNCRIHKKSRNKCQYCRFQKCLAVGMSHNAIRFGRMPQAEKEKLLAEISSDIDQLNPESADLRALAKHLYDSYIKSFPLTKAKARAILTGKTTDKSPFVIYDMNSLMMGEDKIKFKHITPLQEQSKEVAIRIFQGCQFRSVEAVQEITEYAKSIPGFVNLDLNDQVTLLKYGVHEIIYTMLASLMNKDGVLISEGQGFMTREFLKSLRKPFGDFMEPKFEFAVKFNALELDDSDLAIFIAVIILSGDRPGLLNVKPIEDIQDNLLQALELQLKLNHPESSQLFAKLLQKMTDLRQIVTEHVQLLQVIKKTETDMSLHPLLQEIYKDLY

Consider `CC(=NC#N)N(C)Cc1ccc(Cl)nc1`, for which the Potency entry in assay [1], in assay [2], in assay [3], in assay [5], in [6] and in [7] was “inactive” throughout. The Potency result in assay [8], in assay [9] and in assay [10] was “inactive” throughout. Also, in assay [4], the molecule was called inactive.
Regarding `O=C(O)C(Br)(Br)Br`, the Potency entry in assay [1], in assay [2], in assay [3], in [5], in [6] and in assay [8] was “inactive” in each case. Further, the Potency entry in assay [9] and in assay [10] was “inactive” each time. The outcome in assay [4] was inactive. For the same molecule, the Potency in assay [7] is 5.44 µM (active).
With `CCOC(=O)CC(SP(=S)(OC)OC)C(=O)OCC` (centres undefined), the Potency entry in assay [1], in assay [3], in assay [5], in assay [6], in [8] and in assay [9] was “inactive” each time. Also, the Potency entry in assay [2] was “inactive and 33.1 µM (active)”; in assay [7] it was 6.86 µM (active). The outcome in assay [4] was inactive.
`CCCCCCCCSC(=O)Oc1cc(Cl)nnc1-c1ccccc1`: the Potency result in assay [1], in [2], in assay [3], in assay [6], in [7] and in [8] was “inactive” throughout. Further, the Potency result in assay [9] and in [10] was “inactive” each time. Further, the call in [4] was inactive. In addition, in [5], the Potency is 43.6 µM (active).
In the case of `NCC1(CC(=O)O)CCCCC1`, the Potency result in assay [1], in assay [2], in assay [3], in assay [5], in assay [6] and in [7] was “inactive” in each case. The Potency entry in assay [8], in assay [9] and in assay [10] was “inactive” in each case. Also, the molecule was called inactive in assay [4].
As to `COC(=O)c1ccccc1CS(=O)(=O)NC(=O)Nc1nc(OC)cc(OC)n1`, the Potency entry in assay [1], in assay [2], in [3], in assay [5], in assay [6] and in assay [7] was “inactive” throughout. In addition, the Potency result in assay [8], in assay [9] and in assay [10] was “inactive” in each case. In addition, the molecule was called inactive in assay [4].
Regarding `CC(Cl)(Cl)Cl`, the Potency entry in [1], in [2], in [3], in assay [5], in [6] and in assay [7] was “inactive” in each case. The Potency result in assay [8], in assay [9] and in assay [10] was “inactive” each time. The call in [4] was inactive.
`CC(C)NCC(O)c1ccc([N+](=O)[O-])cc1` (centres undefined): the Potency entry in assay [1], in assay [2], in [3], in [5], in [6] and in assay [7] was “inactive” throughout. Further, the Potency entry in [8], in assay [9] and in assay [10] was “inactive” throughout. Moreover, the outcome in assay [4] was inactive.
Turning to `S=C=S`, the Potency entry in assay [1], in assay [2], in assay [3], in assay [5], in assay [6] and in assay [7] was “inactive” throughout. Moreover, the Potency result in [8] and in assay [9] was “inactive” in each case. Also, in assay [4], the molecule was classed as inactive.
As for `COP(=O)(O)OC`, the Potency entry in assay [1], in assay [2], in [3], in [5], in [6] and in assay [7] was “inactive” each time. The Potency entry in assay [8], in assay [9] and in assay [10] was “inactive” throughout. Besides, the call in assay [4] was inactive.
With `CCNP(=S)(OC)O/C(C)=C/C(=O)OC(C)C` (centres undefined), the Potency entry in assay [1], in assay [3], in [5], in assay [6], in assay [7] and in assay [8] was “inactive” each time. The Potency result in [9] and in assay [10] was “inactive” in each case. The Potency in assay [2] is 4.86 µM (active). In addition, in [4], the molecule was called inactive.
`C[C@@H](N)[C@@H](O)c1ccccc1`: the Potency result in assay [1], in assay [2], in [3], in [5], in [6] and in [7] was “inactive” each time. The Potency result in assay [8] and in assay [9] was “inactive” each time. Moreover, the molecule was classed as inactive in assay [4].
With `NC(=O)OCCCc1ccccc1`, the Potency result in assay [1], in [2], in [3], in [5], in assay [6] and in assay [7] was “inactive” throughout. Further, the Potency result in assay [8], in [9] and in assay [10] was “inactive” in each case. In assay [4], the molecule was classed as inactive.
Turning to `N#CN`, the Potency result in assay [1], in assay [2], in assay [3], in [5], in assay [6] and in assay [7] was “inactive” throughout. In addition, the Potency entry in assay [8], in [9] and in assay [10] was “inactive” in each case. In addition, in [4], the molecule was classed as inactive.
Regarding `ClC(Cl)(Cl)Cl`, the Potency entry in assay [1], in assay [2], in assay [3], in assay [5], in assay [6] and in assay [7] was “inactive” each time. The Potency result in assay [8] and in assay [9] was “inactive” throughout. In addition, in assay [4], the molecule was called inactive.
`BrCc1ccc(Br)cc1`: the Potency entry in assay [1], in assay [2], in assay [3], in assay [5], in assay [6] and in [7] was “inactive” in each case. Further, the Potency result in [8], in [9] and in assay [10] was “inactive” in each case. For the same molecule, in [4], the call was inactive.
In the case of `O=S1(=O)OCCO1`, the Potency result in assay [1], in assay [2], in [3], in assay [5], in assay [6] and in assay [7] was “inactive” throughout. Further, the Potency result in assay [8], in assay [9] and in [10] was “inactive” each time. The result in [4] was inactive.
`O=C(Cl)C(Cl)(Cl)Cl`: the Potency entry in assay [1], in assay [2], in assay [3], in assay [5], in assay [6] and in assay [7] was “inactive” in each case. The Potency result in assay [8], in assay [9] and in assay [10] was “inactive” each time. For the same molecule, the outcome in [4] was inactive.
For `CCCC[N+](=O)[O-]`, the Potency result in assay [1], in [2], in assay [3], in assay [5], in assay [6] and in [7] was “inactive” in each case. In addition, the Potency entry in [8], in [9] and in [10] was “inactive” each time. Besides, in assay [4], the call was inactive.
Regarding `ClCCCCl`, the Potency entry in assay [1], in [2], in [3], in assay [5], in assay [6] and in assay [7] was “inactive” throughout. The Potency entry in assay [8], in assay [9] and in assay [10] was “inactive” in each case. Further, the molecule was classed as inactive in assay [4].
Regarding `COc1ccc(CN2CCNCC2)c(OC)c1OC`, the Potency entry in [1], in [2], in assay [3], in assay [5], in assay [6] and in [7] was “inactive” in each case. Besides, the Potency entry in [8] and in [9] was “inactive” in each case. Besides, in assay [4], the outcome was inactive.
`BrCC1CO1` (centres undefined): the Potency result in [1], in assay [2], in assay [3], in assay [5], in assay [6] and in [7] was “inactive” each time. Further, the Potency result in assay [8], in assay [9] and in [10] was “inactive” in each case. Also, the molecule was called inactive in assay [4].
`Cn1c(CCCC(=O)O)nc2cc(N(CCCl)CCCl)ccc21`: the Potency result in assay [1], in assay [2], in assay [3], in assay [5], in assay [6] and in [7] was “inactive” throughout. For the same molecule, the Potency result in assay [8], in [9] and in [10] was “inactive” throughout. Further, the result in [4] was inactive.
With `CCCCCCCC(=O)Cl`, the Potency entry in assay [1], in assay [2], in assay [3], in assay [5], in [6] and in assay [7] was “inactive” each time. The Potency entry in assay [8], in assay [9] and in assay [10] was “inactive” in each case. The result in assay [4] was inactive.
In the case of `CCCC(C)(COC(N)=O)COC(N)=O`, the Potency result in assay [1], in assay [2], in assay [3], in assay [5], in [6] and in assay [7] was “inactive” throughout. Further, the Potency entry in assay [8], in assay [9] and in assay [10] was “inactive” each time. Further, in assay [4], the molecule was classed as inactive.
With `CN(C)CCN(C)C`, the Potency result in assay [1], in [2], in [3], in assay [5], in assay [6] and in assay [7] was “inactive” in each case. Also, the Potency result in assay [8] and in [9] was “inactive” in each case. Also, the call in [4] was inactive.
